The record followed here is the supplement of paper PMC6555819.

This assay has as its system PPARg:RXRa IVT, anti-PPARg (NR concentration 270 nM, RXRa partner concentration 90 nM). As to the kind of experiment: PBM binding z-score (relative to random genomic background probes); higher = stronger binding; sequences stand for … in GC…GCGATTGACAGCGTAGAATGAAGG
Summed up: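 Binding z-scores were set against random background probes. The data came from custom Agilent 4×180K protein-binding microarrays carrying double-stranded probes with 34-nt variable regions, incubated 1 h with ligand-free nuclear receptor dimers. Partner-specific antibodies detected binding, and scanned fluorescence was regression-normalized.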
In turn, TCTTGTAGATTAGCAGGTTAAGAAAGCTGGCCAA gave a PBM binding z-score of 0.791.
On to CGAACTAGGTCAGAACAGGACAGTGAAGGATGAT, for which the PBM binding z-score came to 6.92.
In the case of CCTACTGGCCCAAAGGTCATTGATTCCAATGCTC, the PBM binding z-score stood at 3.61.
In turn, CGAACCAGGGCATGAGTTGATAGCAAATGCCGAT displayed a PBM binding z-score of 2.29.
The same measure for TTCCCAAGGTGAAAGGTCGTTGATGCACGCCTTG: 4.56; for CCTGCTACGTCATGGTCAGCTAATCTACAGTATG: -0.592; for TCGAGTAGGTTACCAATGAGGCATTCAGCTTTCT: 2.35.
In turn, AGTCAAAGTTCATCTAGGTAACGTACGATATGCT registered a PBM binding z-score of 4.13.
The sequence TCTAGGTGGTCACGGAGGTCACACACGACGGGTA had a PBM binding z-score of 4.12.
The sequence ACTAGCAGGCCAAGGGTCACCCAAGATTAGTCCG gave a PBM binding z-score of 4.15.
For GATACAGTGTCAGCTAGAGGCCAGAGTATGGAAA, the PBM binding z-score is 0.187.
The same measure for CCTTCTGGGCCATCAGGTCATTGATATCAACGTT: 5.03; for TCTTGTAGATAAACAGGAGGTTAAGAAAGATCGA: 0.282; for CCTACTGGGCCAAGGGTCATTGATTCCAATGCTC: 5.63.
GCTTGGAGATCAAGGTTAAGAAAGACTAAGCTAA gave a PBM binding z-score of 0.209.
In turn, ATCTCTAGGTAAGACTCAGTTCAGCGAAGAACGC yielded a PBM binding z-score of 1.01.
Regarding TCTAGTTTGTCACGGAGGTCACACACGACGGGTA, the PBM binding z-score came to 3.07.
Consider TCTGGTAGATCAAGCAGGTTAAGAAAGCCTGAGT, for which the PBM binding z-score was -0.178.
Then TTACCAAGGTGAGCTGAGGCCGTTGATCCAACTC, with 1.24; and TCTTGTAGCTCAATAGAGGTTAAGAAAGTGCGCT, with 0.506.
In the case of ATCTCTAGGGAACCAAGTTCAGTGAATGCCGAAC, the PBM binding z-score turned out to be 0.283.
Sequence TCTATTAGTTGAAGGACAACCGACGAGTCCGTTT registered a PBM binding z-score of 0.286.
Take ACTAGCAGGCCAAGTTGGGGTCACTCAAACAAAG: the PBM binding z-score came out at 2.36.
For TTACCAATGTGAGCTGAGGTCGTTGATCCAACTC, the PBM binding z-score is -0.0612.
The same measure for TCATATAGGTAATACAGGTGAAAATCGGCATCTA: 3.09; for TCTGCTAGGTCTGTTGGTCAGCTAACGAGCTGCC: 0.208; for TCTAGTTGGTCACGGAGGTCAAACACGACGGGTA: 3.95.
Sequence TCATTTAGGTAAAAGGTGAAAGTCGGTGTGGTAA came in with a PBM binding z-score of 4.91.
In the case of CGTCCAAGGTCAGAGAGGGCAGTGAATGCCGAGT, the PBM binding z-score was 2.6.
AATACAGGGTCACTAGGCCAGACTAGGTACGAAT had a PBM binding z-score of 5.9.
In turn, ACTTACGGGCCAACGAGGTTATAGCACGCGTATA registered a PBM binding z-score of 0.418.
Consider CACCCTAGGTCAGGGCCAGTATAGGAGGAACGTT, for which the PBM binding z-score was found to be 1.64.
CGAACTAGGTCGTTGACAGGACAGTGAATAGTAA registered a PBM binding z-score of 5.01.
The same measure for TCGAGTAGGTTACCAAAGGGGCATTCAGCTTTCT: 2.74; for TCTTGTAGACCAGCAGGTTAAGAAAGCTGGCCAA: 0.1; for CCTATTAGTTGACCATAAGGGCAGCCGAAGCTCG: 0.178.
Sequence CATACATGGTCAGCTAGGCCAGAGTAGGGACGGC registered a PBM binding z-score of 0.125.
The sequence TCTTGTAGATCAATAGAGTTTAAGAAAGTGCGCT gave a PBM binding z-score of 0.625.
Sequence AGAATGAGGTTATACGTAGATAAGGGAAGAAAGT had a PBM binding z-score of 2.2.
